Experiment [1] in a line: ATG_TAL_CIS: Attagene CIS-FACTORIAL HepG2 Assay for human TAL Basal Promoter (AID 2282966; active = hit-call score of the fitted dose curve at least 0.9, where 1 is the maximum; inactive = score below 0.9;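 note: background control endpoint measuring basal TAL promoter reporter mRNA not a specific factor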). The settings on record: HepG2 Attagene cis-factorial TAL promoter reporter; actives raise or lower the signal. Summed up: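 HepG2, transient MRTU transfection, 24 h compound exposure; RNA → oligo(dT) RT → PCR → 6-FAM primer extension → HpaI digest → CE fluorescence. Bidirectional curve fit vs DMSO. Background-control readout.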

A short description of experiment [2]: ATG_TGFb_CIS: Attagene CIS-FACTORIAL HepG2 Assay for human Transforming Growth Factor (TGF) (AID 2282967; active = hit-call score of the fitted dose curve at least 0.9, where 1 is the maximum; inactive = score below 0.9). Conditions: HepG2 Attagene CIS TGFb reporter, mRNA transcription; actives raise or lower the signal. The method in brief:
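HepG2 cells transiently transfected with cis-promoter-driven multiple reporter units measure endogenous TF activity; reporter mRNA quantified at 24 h by RT-PCR, FAM labeling, HpaI digestion and capillary electrophoresis. Bidirectional fit vs DMSO.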

In experiment [3] the target is Nuclear receptor subfamily 1 group I member 3 (Homo sapiens) (UniProt Q14994). Briefly: ATG_CAR_TRANS: Attagene TRANS-FACTORIAL HepG2 Assay for human Constitutive Androstane Receptor (CAR) (AID 2282969).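 Note: activators raise reporter mRNA above DMSO so AC50 marks induction.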 The settings on record: HepG2 Attagene TRANS-FACTORIAL CAR reporter. The method in brief:
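Signal is reporter mRNA induction relative to DMSO, measured 24 h after dosing by RT-PCR with fluorescent primer extension and capillary electrophoresis. Human HepG2 liver cells carried transiently transfected chimeric NR-Gal4/GAL4-UAS reporter constructs.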

For experiment [4], the target named is Estrogen receptor (Homo sapiens) (UniProt P03372). Kind of experiment: ATG_ERa_TRANS: Attagene TRANS-FACTORIAL HepG2 Assay for human Estrogen Receptor alpha (ERa) (AID 2282970). The settings on record: HepG2 Attagene TRANS ERa GAL4 reporter, mRNA. The method in brief:
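Reporter mRNA induction after 24 hours, detected by fluorescent RT-PCR and capillary electrophoresis, gives the read-out. Cells are HepG2 transiently transfected with GAL4-UAS reporter transcription units responding to chimeric NR-Gal4. Activity is taken as gain of signal over DMSO baseline.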

Experiment [5] has as its target X-box-binding protein 1 (Homo sapiens) (UniProt P17861). Briefly: ATG_Xbp1_CIS: Attagene CIS-FACTORIAL HepG2 Assay for human X-box Binding Protein 1 (XBP1) (AID 2282972; active = hit-call score of the fitted dose curve at least 0.9, where 1 is the maximum; inactive = score below 0.9). Conditions: HepG2 XBP1 cis-element reporter, Attagene multiplex; actives raise or lower the signal. Summed up:
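Reporter transcripts were quantified by RT-PCR with fluorescent primer extension and capillary electrophoresis after 24 h chemical exposure. Cells: transiently transfected HepG2 carrying cis-regulated reporter constructs; data fitted bidirectionally relative to DMSO.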

Experiment [6] deals with Estrogen-related receptor gamma (Homo sapiens) (UniProt P62508). Kind of experiment: ATG_ERRg_TRANS: Attagene TRANS-FACTORIAL HepG2 Assay for human Estrogen-Related Receptor gamma (ERRg) (AID 2282977).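 Note: hits increase reporter signal over DMSO so potencies reflect activators.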 Conditions: HepG2 Attagene TRANS reporter, ERRg transactivation. Summed up: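 Induction of reporter transcripts through a chimeric NR-Gal4 protein is quantified in transfected human HepG2 liver cells after 24 h chemical exposure, using RT-PCR with capillary electrophoresis detection and DMSO as baseline.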
Sequence of Estrogen-related receptor gamma (Homo sapiens) (P62508 whole entry, looked up, the tested form may be a part): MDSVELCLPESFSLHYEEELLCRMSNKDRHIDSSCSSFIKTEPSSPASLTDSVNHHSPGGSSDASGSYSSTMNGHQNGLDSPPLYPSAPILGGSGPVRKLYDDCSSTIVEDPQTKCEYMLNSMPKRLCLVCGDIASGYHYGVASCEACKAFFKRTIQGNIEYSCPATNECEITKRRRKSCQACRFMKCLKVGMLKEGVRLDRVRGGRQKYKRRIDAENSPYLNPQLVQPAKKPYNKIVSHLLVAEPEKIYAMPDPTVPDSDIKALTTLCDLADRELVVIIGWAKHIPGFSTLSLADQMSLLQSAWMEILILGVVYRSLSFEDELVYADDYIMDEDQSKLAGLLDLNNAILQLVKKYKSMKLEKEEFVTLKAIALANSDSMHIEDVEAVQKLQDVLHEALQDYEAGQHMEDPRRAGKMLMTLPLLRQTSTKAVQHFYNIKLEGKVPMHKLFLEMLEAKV

Experiment [7] has as its target Glucocorticoid receptor (Homo sapiens) (UniProt P04150). Briefly: ATG_GR_TRANS: Attagene TRANS-FACTORIAL HepG2 Assay for human Glucocorticoid Receptor (GR) (AID 2282978).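 Note: activators score as hits since higher reporter transcript over DMSO is fitted.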 Conditions: HepG2 Attagene TRANS GR reporter, mRNA transcription. Summed up:
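Transiently transfected HepG2 cells express chimeric NR-GAL4 proteins acting on GAL4-UAS reporter units. Compounds are applied for 24 h. mRNA induction over DMSO is measured by capillary electrophoresis.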

Experiment [8] concerns the target Bile acid receptor (Homo sapiens) (UniProt Q96RI1). Briefly: ATG_FXR_TRANS: Attagene TRANS-FACTORIAL HepG2 Assay for Farnesoid X Receptor (FXR) (AID 2282979).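 Note: hits raise reporter mRNA above DMSO so AC50 marks FXR activation.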 Conditions: HepG2 Attagene TRANS FXR-GAL4 reporter transcription. The method in brief:
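Read-out: fluorescent reporter transcripts quantified by capillary electrophoresis after RT-PCR of total RNA. Source cells were HepG2 transiently carrying chimeric NR-GAL4 plus GAL4-UAS reporter units, dosed 24 h. Activity fitted upward relative to DMSO baseline.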

Experiment [9] addresses Oxysterols receptor LXR-alpha (Homo sapiens) (UniProt Q13133). Briefly: ATG_LXRa_TRANS: Attagene TRANS-FACTORIAL HepG2 Assay for human Liver X Receptor alpha (LXRa) (AID 2282980). The settings on record: HepG2 Attagene TRANS reporter, LXRa transactivation. The method in brief:
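Read-out: reporter transcript levels by RT-PCR plus capillary electrophoresis, fluorescence intensity. Transiently transfected HepG2, exogenous NR-GAL4 chimera, GAL4-UAS reporters; 24 h compound exposure. Activity = increase over DMSO negative control.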

For experiment [10], the target named is Oxysterols receptor LXR-beta (Homo sapiens) (UniProt P55055). Briefly: ATG_LXRb_TRANS: Attagene TRANS-FACTORIAL HepG2 Assay for human Liver X Receptor beta (LXRb) (AID 2282981). The settings on record: HepG2 Attagene TRANS GAL4-LXRb reporter, mRNA. Summed up: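 After 24 h chemical treatment of transfected HepG2 cells carrying exogenous NR-Gal4 chimeras, reporter mRNA was quantified by fluorescent RT-PCR and capillary electrophoresis; activity taken as increase over DMSO controls.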
Sequence of Oxysterols receptor LXR-beta (Homo sapiens) (P55055 whole entry, looked up, the tested form may be a part): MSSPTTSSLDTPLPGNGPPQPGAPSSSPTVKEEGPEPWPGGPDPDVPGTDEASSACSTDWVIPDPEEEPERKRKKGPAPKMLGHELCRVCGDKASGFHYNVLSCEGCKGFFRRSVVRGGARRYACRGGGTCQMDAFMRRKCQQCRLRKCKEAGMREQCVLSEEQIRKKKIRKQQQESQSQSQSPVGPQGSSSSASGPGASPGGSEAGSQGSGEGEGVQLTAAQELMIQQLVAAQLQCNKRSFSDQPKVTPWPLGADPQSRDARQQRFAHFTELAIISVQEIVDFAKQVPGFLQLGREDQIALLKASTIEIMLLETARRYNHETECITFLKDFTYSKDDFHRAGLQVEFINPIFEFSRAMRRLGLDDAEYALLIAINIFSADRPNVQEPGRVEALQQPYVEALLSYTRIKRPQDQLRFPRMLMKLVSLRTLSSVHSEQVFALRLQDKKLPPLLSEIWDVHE

Experiment [11] in a line: ATG_M_06_TRANS: Attagene TRANS-FACTORIAL HepG2 Assay for M06 Transcription Factor (Internal Marker) (AID 2282983). The settings on record: HepG2 Attagene TRANS M06 internal marker reporter. The method in brief:
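Read-out: fluorescent reporter cDNA fragments resolved by capillary electrophoresis after RT-PCR and HpaI cut. Source cells were HepG2 carrying transfected multi-reporter GAL4 constructs, dosed 24 h. Increase over DMSO control analysed.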

Experiment [12] in a line: ATG_M_32_TRANS: Attagene TRANS-FACTORIAL HepG2 Assay for M32 Transcription Factor (Internal Marker) (AID 2282984).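 Note: transcript level of a background control reporter unit measured by RT-PCR and capillary electrophoresis.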 The settings on record: HepG2 Attagene TRANS M32 internal marker reporter. Summed up: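 Internal background reporter in transfected HepG2: after 24 h chemical exposure, RNA reverse-transcribed, reporter cDNA amplified, fluorescently labelled and HpaI-cut, then sized by capillary electrophoresis. Gain of signal fitted against DMSO control.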

Experiment [13] deals with Nuclear receptor subfamily 4 group A member 2 (Homo sapiens) (UniProt P43354). Kind of experiment: ATG_NURR1_TRANS: Attagene TRANS-FACTORIAL HepG2 Assay for human Nuclear Receptor Related Protein 1 (NURR1) (AID 2282985). The settings on record: HepG2 Attagene TRANS reporter, mRNA readout. Summed up: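 Reporter transcript induction, measured by RT-PCR with fluorescent labelling, HpaI digestion and capillary electrophoresis, after 24 hr dosing of human HepG2 cells transiently expressing an exogenous NR-Gal4 fusion with GAL4-UAS-driven reporters; DMSO as baseline.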
Sequence of Nuclear receptor subfamily 4 group A member 2 (Homo sapiens) (P43354 whole entry, looked up, the tested form may be a part): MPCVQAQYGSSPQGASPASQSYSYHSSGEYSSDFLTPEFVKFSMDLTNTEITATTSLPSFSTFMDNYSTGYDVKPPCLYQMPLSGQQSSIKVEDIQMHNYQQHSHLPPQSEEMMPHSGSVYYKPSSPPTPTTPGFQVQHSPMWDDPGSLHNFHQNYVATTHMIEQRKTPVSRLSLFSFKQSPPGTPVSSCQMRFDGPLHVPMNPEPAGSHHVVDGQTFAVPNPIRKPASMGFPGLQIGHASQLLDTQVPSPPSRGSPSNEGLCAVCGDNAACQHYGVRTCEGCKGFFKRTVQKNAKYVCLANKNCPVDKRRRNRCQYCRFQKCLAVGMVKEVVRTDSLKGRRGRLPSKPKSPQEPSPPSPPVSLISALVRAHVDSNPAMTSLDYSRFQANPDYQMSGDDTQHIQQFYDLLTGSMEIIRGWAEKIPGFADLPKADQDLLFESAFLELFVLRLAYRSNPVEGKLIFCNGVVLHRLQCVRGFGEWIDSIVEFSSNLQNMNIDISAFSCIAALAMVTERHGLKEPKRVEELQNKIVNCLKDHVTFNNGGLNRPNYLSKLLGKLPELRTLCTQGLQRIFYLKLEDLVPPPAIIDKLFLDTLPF

Experiment [14] concerns the target Transcriptional activator Myb (Homo sapiens) (UniProt P10242). Kind of experiment: ATG_Myb_CIS: Attagene CIS-FACTORIAL HepG2 Assay for human Myeloblastosis (Myb) Proto-Oncogene Transcription Factor (AID 2282986; active = hit-call score of the fitted dose curve at least 0.9, where 1 is the maximum; inactive = score below 0.9). Conditions: HepG2 Attagene CIS-FACTORIAL Myb reporter transcription; actives raise or lower the signal. Summed up:
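Using HepG2 liver cells bearing transiently transfected cis-promoter reporter constructs, the assay measures induction or loss of reporter mRNA after 24 hours of dosing. Detection used fluorescently labeled RT-PCR products separated by capillary electrophoresis.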

Experiment [15] addresses Nuclear respiratory factor 1 (Homo sapiens) (UniProt Q16656). Briefly: ATG_NRF1_CIS: Attagene CIS-FACTORIAL HepG2 Assay for human Nuclear Respiratory Factor 1 (NRF1) Orphan Gene (AID 2282987; active = hit-call score of the fitted dose curve at least 0.9, where 1 is the maximum; inactive = score below 0.9). The settings on record: HepG2 NRF1 cis-element reporter, Attagene multiplex; actives raise or lower the signal. Summed up: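 Reporter mRNA induction or loss in HepG2 cells after 24 h dosing; cis-regulated reporter constructs report endogenous transcription-factor activity. Quantified by RT-PCR/capillary electrophoresis fluorescence, DMSO-referenced.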

The nature of experiment [16]: ATG_VDRE_CIS: Attagene CIS-FACTORIAL HepG2 Assay for human Vitamin D Receptor Element (VDRE) (AID 2282968; active = hit-call score of the fitted dose curve at least 0.9, where 1 is the maximum; inactive = score below 0.9). Conditions: HepG2 VDRE cis-reporter transcription, actives raise or lower the signal. The method in brief: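 Readout is VDRE-driven reporter mRNA reflecting endogenous factor activity in human HepG2 cells, sampled 24 h post-dose. Quantification used labelled RT-PCR products separated by capillary electrophoresis; bidirectional analysis relative to DMSO.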

Experiment [17] addresses Hepatocyte nuclear factor 4-alpha (Homo sapiens) (UniProt P41235). Kind of experiment: ATG_HNF4a_TRANS: Attagene TRANS-FACTORIAL HepG2 Assay for human Hepatocyte Nuclear Factor 4 alpha (HNF4a) (AID 2282982). Conditions: HepG2 HNF4a transactivation reporter, mRNA readout. The method in brief: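 Activity of an exogenous HNF4a–Gal4 fusion scored as induced GAL4-UAS reporter transcripts after 24 h chemical exposure of transfected human HepG2 cells. Read-out via RT-PCR with 6-FAM labelling and capillary electrophoresis; rise over DMSO baseline.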

Experiment [18] addresses Steroid hormone receptor ERR1 (Homo sapiens) (UniProt P11474). Kind of experiment: ATG_ERRa_TRANS: Attagene TRANS-FACTORIAL HepG2 Assay for human Estrogen-Related Receptor alpha (ERRa) (AID 2282971). Conditions: HepG2 Attagene TRANS reporter, ERRa transactivation. The method in brief:
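Transfected HepG2, 24 h dosing, ERRa-Gal4 chimera driving GAL4-UAS reporter. Readout: reporter mRNA via RT-PCR plus capillary electrophoresis (fluorescence). Positive direction vs DMSO control.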

Experiment [19] is described as follows: ATG_M_19_TRANS: Attagene TRANS-FACTORIAL HepG2 Assay for M19 Transcription Factor (Internal Marker) (AID 2282974). Conditions: HepG2 Attagene TRANS-FACTORIAL M19 internal marker reporter. Summed up:
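Multiplexed TRANS format: HepG2 liver cells bearing transient GAL4-UAS reporter units, chemical treatment 24 h, reporter transcripts quantified by RT-PCR plus capillary electrophoresis. DMSO defines baseline.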

Experiment [20] can be described thus: ATG_GAL4_TRANS: Attagene TRANS-FACTORIAL HepG2 Assay for GAL4 (Internal Marker) (AID 2282976). The settings on record: HepG2 Attagene TRANS GAL4 internal marker reporter. The method in brief:
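RT-PCR/capillary electrophoresis readout of reporter mRNA. HepG2, transient MRTU transfection (GAL4-UAS reporters), 24 h compound exposure. Background-control endpoint, positive direction vs DMSO baseline.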

Records with an inconclusive call do not appear. Calls of active or inactive are those of the source. Rule for the calls, unless noted: active = hit-call score of the fitted dose curve at least 0.9, where 1 is the maximum; inconclusive = response in the unintended direction; inactive = score below 0.9.

This is an account of results in PubChem BioAssay (EPA / NIEHS).

Sequence of Hepatocyte nuclear factor 4-alpha (Homo sapiens) (P41235 whole entry, looked up, the tested form may be a part): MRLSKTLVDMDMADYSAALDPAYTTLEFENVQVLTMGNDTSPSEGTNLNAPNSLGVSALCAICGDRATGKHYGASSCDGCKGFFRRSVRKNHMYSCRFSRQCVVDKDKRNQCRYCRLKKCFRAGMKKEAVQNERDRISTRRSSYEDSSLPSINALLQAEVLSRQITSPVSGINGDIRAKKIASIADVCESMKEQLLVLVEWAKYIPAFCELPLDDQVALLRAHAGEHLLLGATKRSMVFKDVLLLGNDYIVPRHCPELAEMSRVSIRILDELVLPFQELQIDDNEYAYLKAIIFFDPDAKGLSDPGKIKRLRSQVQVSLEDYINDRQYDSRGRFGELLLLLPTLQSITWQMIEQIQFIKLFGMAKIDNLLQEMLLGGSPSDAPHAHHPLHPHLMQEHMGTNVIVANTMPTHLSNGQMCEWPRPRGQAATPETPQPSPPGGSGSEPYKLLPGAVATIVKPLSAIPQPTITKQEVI
Sequence of Nuclear respiratory factor 1 (Homo sapiens) (Q16656 whole entry, looked up): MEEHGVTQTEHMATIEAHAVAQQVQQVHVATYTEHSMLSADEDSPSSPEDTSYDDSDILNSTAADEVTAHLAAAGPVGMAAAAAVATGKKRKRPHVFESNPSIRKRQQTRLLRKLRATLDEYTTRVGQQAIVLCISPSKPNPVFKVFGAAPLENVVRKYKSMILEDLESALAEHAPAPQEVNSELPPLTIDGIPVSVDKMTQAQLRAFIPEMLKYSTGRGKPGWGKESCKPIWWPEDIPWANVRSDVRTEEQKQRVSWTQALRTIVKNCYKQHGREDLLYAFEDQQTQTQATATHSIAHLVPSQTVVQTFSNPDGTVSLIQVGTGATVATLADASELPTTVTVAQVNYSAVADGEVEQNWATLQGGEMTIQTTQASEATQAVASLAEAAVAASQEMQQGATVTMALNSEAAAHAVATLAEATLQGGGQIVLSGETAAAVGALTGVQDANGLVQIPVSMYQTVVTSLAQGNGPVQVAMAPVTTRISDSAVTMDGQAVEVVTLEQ
Sequence of Oxysterols receptor LXR-alpha (Homo sapiens) (Q13133 whole entry, looked up, the tested form may be a part): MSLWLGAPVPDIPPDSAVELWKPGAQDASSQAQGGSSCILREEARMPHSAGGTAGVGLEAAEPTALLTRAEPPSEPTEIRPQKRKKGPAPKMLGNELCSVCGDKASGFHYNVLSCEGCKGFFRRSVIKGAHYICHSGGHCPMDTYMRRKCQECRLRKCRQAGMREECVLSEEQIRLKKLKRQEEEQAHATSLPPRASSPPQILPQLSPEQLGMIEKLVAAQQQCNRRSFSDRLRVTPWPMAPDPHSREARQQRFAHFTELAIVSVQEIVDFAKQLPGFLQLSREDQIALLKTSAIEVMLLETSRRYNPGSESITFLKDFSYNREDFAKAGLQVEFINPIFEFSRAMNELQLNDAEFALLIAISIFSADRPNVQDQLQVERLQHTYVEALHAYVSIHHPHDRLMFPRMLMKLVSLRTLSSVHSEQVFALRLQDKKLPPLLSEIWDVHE
Sequence of X-box-binding protein 1 (Homo sapiens) (P17861 whole entry, looked up): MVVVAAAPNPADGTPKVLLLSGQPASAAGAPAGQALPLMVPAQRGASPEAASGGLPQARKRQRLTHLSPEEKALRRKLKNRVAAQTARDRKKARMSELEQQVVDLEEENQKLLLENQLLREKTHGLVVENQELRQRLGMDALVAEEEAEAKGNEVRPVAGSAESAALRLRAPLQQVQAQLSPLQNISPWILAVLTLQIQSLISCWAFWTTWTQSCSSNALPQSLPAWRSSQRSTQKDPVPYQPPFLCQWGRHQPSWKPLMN
Sequence of Transcriptional activator Myb (Homo sapiens) (P10242 whole entry, looked up): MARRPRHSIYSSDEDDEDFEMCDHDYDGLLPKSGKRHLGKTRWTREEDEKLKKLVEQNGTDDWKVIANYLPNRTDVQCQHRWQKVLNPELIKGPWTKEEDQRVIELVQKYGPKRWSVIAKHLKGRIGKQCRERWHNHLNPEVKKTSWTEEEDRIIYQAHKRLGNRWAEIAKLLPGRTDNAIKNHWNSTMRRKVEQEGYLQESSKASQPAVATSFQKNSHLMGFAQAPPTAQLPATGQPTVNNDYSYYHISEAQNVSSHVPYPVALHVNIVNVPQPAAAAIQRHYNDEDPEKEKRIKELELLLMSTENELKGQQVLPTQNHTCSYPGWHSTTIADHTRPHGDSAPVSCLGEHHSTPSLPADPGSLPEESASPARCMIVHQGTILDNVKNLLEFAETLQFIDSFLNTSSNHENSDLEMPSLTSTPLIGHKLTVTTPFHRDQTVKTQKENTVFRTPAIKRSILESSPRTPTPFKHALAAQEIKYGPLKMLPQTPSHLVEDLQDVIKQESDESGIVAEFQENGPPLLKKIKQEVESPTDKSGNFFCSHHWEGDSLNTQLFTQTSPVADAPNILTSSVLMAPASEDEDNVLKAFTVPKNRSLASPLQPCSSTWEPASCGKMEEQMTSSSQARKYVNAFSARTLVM
Sequence of Glucocorticoid receptor (Homo sapiens) (P04150 whole entry, looked up, the tested form may be a part): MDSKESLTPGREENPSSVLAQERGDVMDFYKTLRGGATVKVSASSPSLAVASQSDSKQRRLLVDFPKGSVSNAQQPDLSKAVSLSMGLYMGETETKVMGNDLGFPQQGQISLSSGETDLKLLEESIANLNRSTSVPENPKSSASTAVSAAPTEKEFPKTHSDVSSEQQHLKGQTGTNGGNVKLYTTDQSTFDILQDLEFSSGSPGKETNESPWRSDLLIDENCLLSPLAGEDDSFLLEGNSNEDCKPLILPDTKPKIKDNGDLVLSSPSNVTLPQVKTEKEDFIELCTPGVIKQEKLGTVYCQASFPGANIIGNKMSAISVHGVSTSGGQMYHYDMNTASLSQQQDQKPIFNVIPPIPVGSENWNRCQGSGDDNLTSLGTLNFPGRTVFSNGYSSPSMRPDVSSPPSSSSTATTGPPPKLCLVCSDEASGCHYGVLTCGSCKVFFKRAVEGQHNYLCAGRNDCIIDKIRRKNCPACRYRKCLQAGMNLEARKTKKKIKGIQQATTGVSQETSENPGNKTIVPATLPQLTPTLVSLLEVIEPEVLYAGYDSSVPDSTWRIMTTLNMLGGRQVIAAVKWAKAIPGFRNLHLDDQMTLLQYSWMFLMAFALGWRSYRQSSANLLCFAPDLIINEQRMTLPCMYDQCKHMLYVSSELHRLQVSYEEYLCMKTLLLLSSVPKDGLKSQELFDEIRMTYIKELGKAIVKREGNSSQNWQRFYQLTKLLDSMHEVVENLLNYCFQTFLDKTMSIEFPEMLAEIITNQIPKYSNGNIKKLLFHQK
Sequence of Nuclear receptor subfamily 1 group I member 3 (Homo sapiens) (Q14994 whole entry, looked up, the tested form may be a part): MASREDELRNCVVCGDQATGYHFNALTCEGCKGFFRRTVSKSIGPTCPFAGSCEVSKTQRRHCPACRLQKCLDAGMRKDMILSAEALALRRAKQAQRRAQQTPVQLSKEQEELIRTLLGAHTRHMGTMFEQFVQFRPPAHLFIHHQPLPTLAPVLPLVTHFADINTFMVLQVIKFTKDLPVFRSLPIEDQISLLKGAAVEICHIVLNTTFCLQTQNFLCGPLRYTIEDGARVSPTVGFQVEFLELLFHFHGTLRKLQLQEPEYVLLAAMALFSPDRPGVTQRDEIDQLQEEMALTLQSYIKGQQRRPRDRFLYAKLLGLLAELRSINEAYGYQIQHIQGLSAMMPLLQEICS

Regarding `O=C(Nc1ccccc1)c1cc([N+](=O)[O-])ccc1Cl`, the call in [1], in experiment [2], in experiment [3], in experiment [6], in [7] and in experiment [8] was inactive. Moreover, the compound was classed as inactive in [9], in [10], in [11], in experiment [12], in experiment [13] and in experiment [14]. For the same compound, in experiment [15], the compound was classed as inactive. Further, the AC50 in experiment [4] was 5.47 µM (active); in [5], 4.35 µM (active).
Regarding `c1cc(C(c2ccc(OCC3CO3)cc2)c2ccc(OCC3CO3)cc2)ccc1OCC1CO1` (configuration not stated), the AC50 in [1] is 24.2 µM (active); in experiment [2], 23.7 µM (active); in [16], 10 µM (active); in [5], 7.9 µM (active); in experiment [15] it was 24 µM (active). Further, the call in experiment [10], in experiment [17], in [11], in [12], in experiment [13] and in experiment [14] was inactive.
On to `CCOc1ccccc1OCC`, for which the compound was called inactive in experiment [1], in experiment [2], in experiment [16], in experiment [5], in experiment [17] and in [11]. For the same compound, the outcome in experiment [13] and in [15] was inactive.
`CCCCC(CC)COCCC#N` (configuration not stated): the result in experiment [1], in experiment [2], in experiment [16], in [5], in experiment [7] and in experiment [11] was inactive. Also, the outcome in experiment [12], in experiment [13] and in [15] was inactive.
On to `CCCCCOC(=O)CCC`, for which the compound was called inactive in [1], in experiment [2], in [3], in [18], in experiment [5] and in experiment [19]. Besides, the compound was classed as inactive in experiment [20], in [6], in experiment [9], in [10], in experiment [12] and in experiment [14]. In [15], the compound was classed as inactive.
For `Cc1ccc(C(=O)O)o1`, the call in experiment [1], in [2], in experiment [16], in [5], in [9] and in [10] was inactive. Besides, the outcome in experiment [17], in experiment [12], in [13], in experiment [14] and in experiment [15] was inactive.

Broadly, the AC50 is the concentration at which the activity in the assay is half-maximal.
